# PubChem BioAssay (NCI)
# This is part of a sample that, as a whole, favours compounds with a hit. Of some 79,000 tested, about 15% had one in any assay. Calls of active or inactive are those of the source. Cut-off read from the data, not from the text of the source: active = growth inhibition above about 70%; inactive = the rest.
# Assay: NCI Yeast Anticancer Drug Screen. Data for the cln2 rad14 strain (AID 165);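 note: 0% = growth equal to vehicle treated cultures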
# Conditions: S. cerevisiae cln2 rad14 strain, at 50.0 µM, hits give high values
# Procedure, shortened: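 Growth of compound-exposed yeast (cln2 rad14 genotype) measured and expressed as inhibition relative to vehicle.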
row,Compound,growth inhibition
1,COc1ccc(Cl)c2c(=O)c3ccc4c(c3[nH]c12)C(=O)c1ccccc1C4=O,-17.6% (inactive)
2,O=C1C(c2ccccc2)=C(c2ccccc2)/C1=C\c1ccc(Cl)cc1Cl,-8.9% (inactive)
3,COc1ccc(N=Cc2ccc(C=Nc3ccc(OC)cc3)cc2)cc1,-0.95% (inactive)
4,CN(C)CCNC(=O)c1cccc(C(=O)Nc2ccccc2)c1[N+](=O)[O-],20.4% (inactive)
5,COc1cccc(C2C3=C(COC3=O)Oc3cc4c(cc32)OCO4)c1 (stereo not given),-1.6% (inactive)
6,O=C1[C@H]2ON(c3ccccc3)C(c3ccc(Cl)cc3)[C@H]2C(=O)N1c1ccc(Cc2ccc(N3C(=O)[C@@H]4ON(c5ccccc5)C(c5ccc(Cl)cc5)[C@@H]4C3=O)cc2)cc1 (stereo not given in full),26.4% (inactive)
7,CCOC(=O)C1CSCN1C(C)=O (stereo not given),-34.5% (inactive)
8,CC(=O)OCC(OC(C)=O)C(OC(C)=O)C(/C=C/[N+](=O)[O-])OC(C)=O (stereo not given),-24.6% (inactive)
9,CC(=O)Oc1cc2c3ccccc3ccc2c2ccccc12,-2.9% (inactive)
10,CCOC(=O)/C=C(\C)c1ccc(Cl)cc1,3.8% (inactive)
11,O=C(O)C(O)(C1CCCCC1)C1CCC2CCC3CCCC1C32 (stereo not given),12.7% (inactive)
12,C=CCOC(=O)OCC=C,-3.7% (inactive)
13,Cc1cc(OC(C)C)cc(C)c1C(=O)OCC(C)N1CCCC1 (stereo not given),5.35% (inactive)
14,CSC(SC)C(OC(C)=O)C(OC(C)=O)C(OC(C)=O)C(COC(C)=O)OC(C)=O (stereo not given),-30.9% (inactive)
15,COC(=O)C1C(COS(C)(=O)=O)ON2CCC(OC)(OC)C12 (stereo not given),-15.8% (inactive)
16,O=C(COc1ccc(F)cc1)OCCO,-33.2% (inactive)
17,Nc1ccnc(=O)[nH]1,-20.8% (inactive)
18,CCNC(=O)N(C)Cc1ccc(Cl)cc1,-71.5% (inactive)
19,CC1=C(C)OCC1,7.85% (inactive)
20,O=C1OC2C3c4ccccc4C(c4c3ccc3ccccc43)C2O1 (stereo not given),19.7% (inactive)

row,Compound,growth inhibition
1,C=C1C(=O)O[C@@H]2/C=C(\C)CC/C=C(/C)CC[C@@H]12,32.8% (inactive)
2,CC(=O)N(CCC(C)C)c1ccccc1,-43.9% (inactive)
3,CCOC(=O)c1cnc2c(cnn2C(C)C)c1NN,-23.9% (inactive)
4,C(=NC12CC3CC(CC(C3)C1)C2)C1CCCCC1,3% (inactive)
5,Clc1ccc(N=C2c3ccccc3CN2c2ccc(Cl)cc2)cc1,-4.85% (inactive)
6,COC(=O)C(=O)C(C(=O)C(=O)Nc1ccccc1C(N)=O)c1nc2ccc(C(=O)c3ccccc3)cc2[nH]c1=O (stereo not given),-17.1% (inactive)
7,Brc1cccc(N=NN2CCCC2)c1,9.6% (inactive)
8,N/N=C(\N)SCCCCCCS/C(N)=N/N,41.5% (inactive)
9,CNS(=O)(=O)c1ccc(Br)cc1,-14.2% (inactive)
10,O=C(O)c1ccc2ccccc2c1C(=O)O,-6.55% (inactive)
11,CN(C)CCN=C1Nc2ccccc2C(=O)N2CSCC12 (stereo not given),-1.25% (inactive)
12,Cc1cccc[n+]1C1CCc2ccccc2C1=O (stereo not given),-23.1% (inactive)
13,CCOC(=O)C1=C(Nc2ccc(Cl)cc2Cl)OCC1=O,-13.9% (inactive)
14,Cc1cc(C)n(/N=C/c2ccco2)c(=O)c1C#N,11.4% (inactive)
15,Cc1cc(C)cc(C(=O)N=C(c2ccncc2)c2nc(-c3ccccc3)oc2O)c1,-12.4% (inactive)
16,O=C(NCc1ccncc1)Nc1ccc(Cc2ccc(NC(=O)NCc3ccncc3)cc2)cc1,15.3% (inactive)
17,COc1cc([N+](=O)[O-])c(F)cc1F,-20.1% (inactive)
18,Cc1ccc(C(=O)N(Cc2ccccc2)Cc2ccccc2)cc1N=NN(C)C,-8.2% (inactive)
19,CC1OC(C)(Cc2ccccc2)OC1C (stereo not given),-59% (inactive)
20,C[Si](C)(C)N1N=NC2C(=O)N(c3ccccc3)C(=O)C21 (stereo not given),0.1% (inactive)

# Assay: NCI Yeast Anticancer Drug Screen. Data for the bub3 strain (AID 167)
# Conditions: S. cerevisiae bub3 mutant strain, at 50.0 µM, hits give high values
# Procedure, shortened: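 In this screen, a yeast mutant lacking normal mitotic checkpoint function is challenged with compound. Relative growth versus vehicle gives the inhibition value.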
row,Compound,growth inhibition
1,COc1ccc(Cl)c2c(=O)c3ccc4c(c3[nH]c12)C(=O)c1ccccc1C4=O,3.8% (inactive)
2,O=C1C(c2ccccc2)=C(c2ccccc2)/C1=C\c1ccc(Cl)cc1Cl,5.5% (inactive)
3,COc1ccc(N=Cc2ccc(C=Nc3ccc(OC)cc3)cc2)cc1,20.1% (inactive)
4,CN(C)CCNC(=O)c1cccc(C(=O)Nc2ccccc2)c1[N+](=O)[O-],-9.95% (inactive)
5,COc1cccc(C2C3=C(COC3=O)Oc3cc4c(cc32)OCO4)c1 (stereo not given),-4.55% (inactive)
6,O=C1[C@H]2ON(c3ccccc3)C(c3ccc(Cl)cc3)[C@H]2C(=O)N1c1ccc(Cc2ccc(N3C(=O)[C@@H]4ON(c5ccccc5)C(c5ccc(Cl)cc5)[C@@H]4C3=O)cc2)cc1 (stereo not given in full),21.4% (inactive)
7,CCOC(=O)C1CSCN1C(C)=O (stereo not given),-11.8% (inactive)
8,CC(=O)OCC(OC(C)=O)C(OC(C)=O)C(/C=C/[N+](=O)[O-])OC(C)=O (stereo not given),-3.4% (inactive)
9,CC(=O)Oc1cc2c3ccccc3ccc2c2ccccc12,8.85% (inactive)
10,CCOC(=O)/C=C(\C)c1ccc(Cl)cc1,-10.1% (inactive)
11,O=C(O)C(O)(C1CCCCC1)C1CCC2CCC3CCCC1C32 (stereo not given),-11.2% (inactive)
12,C=CCOC(=O)OCC=C,23.2% (inactive)
13,Cc1cc(OC(C)C)cc(C)c1C(=O)OCC(C)N1CCCC1 (stereo not given),-4.9% (inactive)
14,CSC(SC)C(OC(C)=O)C(OC(C)=O)C(OC(C)=O)C(COC(C)=O)OC(C)=O (stereo not given),2.3% (inactive)
15,COC(=O)C1C(COS(C)(=O)=O)ON2CCC(OC)(OC)C12 (stereo not given),7.3% (inactive)
16,O=C(COc1ccc(F)cc1)OCCO,-15.3% (inactive)
17,Nc1ccnc(=O)[nH]1,3.3% (inactive)
18,CCNC(=O)N(C)Cc1ccc(Cl)cc1,-8.95% (inactive)
19,CC1=C(C)OCC1,4.2% (inactive)
20,O=C1OC2C3c4ccccc4C(c4c3ccc3ccccc43)C2O1 (stereo not given),24.1% (inactive)

row,Compound,growth inhibition
1,C=C1C(=O)O[C@@H]2/C=C(\C)CC/C=C(/C)CC[C@@H]12,54.4% (inactive)
2,CC(=O)N(CCC(C)C)c1ccccc1,-6.45% (inactive)
3,CCOC(=O)c1cnc2c(cnn2C(C)C)c1NN,53.4% (inactive)
4,C(=NC12CC3CC(CC(C3)C1)C2)C1CCCCC1,4.8% (inactive)
5,Clc1ccc(N=C2c3ccccc3CN2c2ccc(Cl)cc2)cc1,-22.3% (inactive)
6,COC(=O)C(=O)C(C(=O)C(=O)Nc1ccccc1C(N)=O)c1nc2ccc(C(=O)c3ccccc3)cc2[nH]c1=O (stereo not given),-6.1% (inactive)
7,Brc1cccc(N=NN2CCCC2)c1,7.7% (inactive)
8,N/N=C(\N)SCCCCCCS/C(N)=N/N,39.9% (inactive)
9,CNS(=O)(=O)c1ccc(Br)cc1,3.35% (inactive)
10,O=C(O)c1ccc2ccccc2c1C(=O)O,-2.2% (inactive)
11,CN(C)CCN=C1Nc2ccccc2C(=O)N2CSCC12 (stereo not given),-15.3% (inactive)
12,Cc1cccc[n+]1C1CCc2ccccc2C1=O (stereo not given),-21.3% (inactive)
13,CCOC(=O)C1=C(Nc2ccc(Cl)cc2Cl)OCC1=O,-58.5% (inactive)
14,Cc1cc(C)n(/N=C/c2ccco2)c(=O)c1C#N,-17.5% (inactive)
15,Cc1cc(C)cc(C(=O)N=C(c2ccncc2)c2nc(-c3ccccc3)oc2O)c1,3.15% (inactive)
16,O=C(NCc1ccncc1)Nc1ccc(Cc2ccc(NC(=O)NCc3ccncc3)cc2)cc1,3.5% (inactive)
17,COc1cc([N+](=O)[O-])c(F)cc1F,9.35% (inactive)
18,Cc1ccc(C(=O)N(Cc2ccccc2)Cc2ccccc2)cc1N=NN(C)C,-31.4% (inactive)
19,CC1OC(C)(Cc2ccccc2)OC1C (stereo not given),-7.1% (inactive)
20,C[Si](C)(C)N1N=NC2C(=O)N(c3ccccc3)C(=O)C21 (stereo not given),0.4% (inactive)
